High-throughput results (PubChem)
A selection: hits, their analogues and other compounds. The true share with any hit is near 5.1%.
Tau fibril ThT – qHTS for Inhibitors of Tau Fibril Formation, Thioflavin T Binding | Microtubule-associated protein tau (Homo sapiens), P10636 | recombinant tau K18 P301L, heparin-induced fibrillization, ThT fluorescence | Potency, µM (highest dose often 57.4 µM), most hits filed as inhibitors | 270,000 compounds, 2.1% hits | AID 1460, 2008; also: nearly all actives have a fitted effect of over 55% in size
Target sequence (P10636 561-689 P618L limits assumed): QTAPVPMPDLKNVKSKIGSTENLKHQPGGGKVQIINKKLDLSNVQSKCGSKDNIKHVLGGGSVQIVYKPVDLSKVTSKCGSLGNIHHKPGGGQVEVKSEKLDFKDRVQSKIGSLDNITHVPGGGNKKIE
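ThT emission at 510 nm, taken 1 hr after adding 30 uM dye, quantifies aggregates formed when 20 uM heparin acts on human tau K18 P301L for 6 hr at 37 C.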
Tau fibril FP – qHTS for Inhibitors of Tau Fibril Formation, Fluorescence Polarization | K18 P301L tau heparin fibrillization, Alexa594 FP, 6 h | Microtubule-associated protein tau (Homo sapiens), P10636 | Potency, µM (titrated, usually from 57.7 µM), actives largely listed as inhibitors | 280,000 compounds, 0.39% hits | AID 1468, 2008; also: nearly all actives have a fitted effect of over 55% in size
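Human tau K18 […] P301L fragment, 15 uM unlabeled plus 0.24 uM Alexa 594-labeled tau (final), with compound and 20 uM heparin in 100 mM sodium acetate pH 7; 6 hr at 37 C, then Alexa 594 FP read.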
NPSR antagonist – qHTS Assay for Antagonists of the Neuropeptide S Receptor: cAMP Signal Transduction. Q6W5P4. CHO-NPSR cells, cAMP TR-FRET, antagonist mode. Potency, µM (titrated, usually from 38.3 µM), hits mostly inhibitors. 220,000 compounds, 1% hits. AID 1461, 2008; also: nearly all actives have a fitted effect of over 50% in size
Target sequence (Q6W5P4 whole entry, looked up): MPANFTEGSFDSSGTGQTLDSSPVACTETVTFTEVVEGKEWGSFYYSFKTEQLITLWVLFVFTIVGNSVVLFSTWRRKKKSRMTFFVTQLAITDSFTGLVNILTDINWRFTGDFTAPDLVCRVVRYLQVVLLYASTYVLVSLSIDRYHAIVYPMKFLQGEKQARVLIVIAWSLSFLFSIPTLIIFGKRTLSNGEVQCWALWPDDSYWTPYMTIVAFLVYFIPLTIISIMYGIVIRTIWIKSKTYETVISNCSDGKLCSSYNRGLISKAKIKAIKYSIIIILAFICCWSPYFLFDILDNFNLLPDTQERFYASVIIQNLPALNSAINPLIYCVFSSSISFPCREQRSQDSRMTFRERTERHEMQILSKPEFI
PNC inhibitor – High Content Assay for Compounds that inhibit the Assembly of the Perinucleolar Compartment. PC3M PTB-GFP, PNC prevalence imaging, 16 h; stronger effect = lower value. activity change (PNC), negative = inhibition, % at 10 µM. 140,000 compounds, 3.1% hits. AID 2417, 2010;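 active = readout at or below -70, meaning at least 70% loss of cells showing the perinucleolar compartment, a nuclear body marking cancer cells; inconclusive = readout between -30 and a set limit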
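Read-out is percentage of cells bearing a perinucleolar compartment, from automated 20x imaging of fixed, Hoechst-stained PC3M PTB-GFP cells. Cells were seeded 4 h, then exposed 16 h to compound (23 nl of library stock) in duplicate plates.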
Tau fluor cs – Counterscreen qHTS for Inhibitors of Tau Fibril Formation, Fluorescence Polarization. 280,000 compounds, 0.93% hits. tau K18 P301L (four-repeat tau fragment) Alexa594 fluorescence, heparin fibrillization. AID 1463, 2008. Potency, µM (series often up to 57.7 µM); also: nearly all actives have a fitted effect of over 55% in size
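Human K18 P301L tau (15 uM unlabeled plus 0.24 uM Alexa 594-labeled, final) in 100 mM sodium acetate pH 7 was mixed with compound and 20 uM heparin and incubated 6 hr at 37 C.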
JMJD2E inh – qHTS Assay for Inhibitors of Human Jumonji Domain Containing 2E (JMJD2E); Lysine-specific demethylase 4E (Homo sapiens), B2RXH2; JMJD2E catalytic domain, FDH-coupled NADH fluorescence (FDH is formaldehyde dehydrogenase); Potency, µM (series often up to 57.1 µM), most hits filed as inhibitors; 230,000 compounds, 1.6% hits; active = well fitted inhibition curve with a large enough effect, not every such curve was filed as active; inconclusive = small, poorly fitted or top-dose-only effect, or another doubt; inactive = no such curve, though single readings can be large or run the other way; also: nearly all actives have a fitted effect of over 50% in size
Of the large screens only hits and unclear results are named; the others gave an inactive call; [ ] = another dose, or the depositor's remark. Unless noted, calls follow the shape of the dose curve; as a rule, active = well fitted curve in the direction sought with a large enough effect; inconclusive = small, poorly fitted or top-dose-only effect, or another doubt; inactive = no such curve, though single readings can be large; an effect the other way counts as inactive or inconclusive.

COc1ccc(S(=O)(=O)N(C)c2ccc(OCC(=O)Nc3cc(C)on3)cc2)cc1	NPSR antagonist inconclusive, PNC inhibitor -97.0
COc1ccc(-c2cn3nc(N4CCC(C(=O)Nc5ccc(C)cc5)CC4)sc3n2)cc1	Tau fibril ThT inconclusive (no result: NPSR antagonist, PNC inhibitor, JMJD2E inh)
Cc1ccc(-c2cc(NC(=O)C(C)Oc3ccccc3F)on2)cc1 (centres undefined)	Tau fluor cs inconclusive (no result: NPSR antagonist, PNC inhibitor, JMJD2E inh)
Cc1ccc(NC(=O)c2c(C)nc3sc(C(=O)Nc4ccc(F)cc4)c(N)c3c2-c2ccc(C)o2)c(C)c1	Tau fibril ThT inconclusive, Tau fluor cs inconclusive (no result: NPSR antagonist, PNC inhibitor, JMJD2E inh)
CN(C)NC(=S)Nc1ccc2nc(-c3ccccn3)c(-c3ccccn3)nc2c1	Tau fibril ThT inconclusive, Tau fibril FP inconclusive, JMJD2E inh inconclusive
CCOc1ccccc1NC(=O)COc1cccc2c(=O)n(CCOC)ccc12	none (no result: NPSR antagonist, PNC inhibitor, JMJD2E inh)
C=CCN=c1scc(-c2ccco2)n1/N=C/c1ccc(O)c(O)c1O	Tau fibril ThT 6.3µM, Tau fibril FP inconclusive, Tau fluor cs 7.9µM[quencher], JMJD2E inh 11µM (no result: PNC inhibitor)
Cc1cc(C)cc(N(CC(=O)NCC2CCCO2)C(=O)CCC(=O)Nc2cc(C)on2)c1 (centres undefined)	PNC inhibitor -82
Cc1cc(Br)c2c(c1)/C(=C/C(=O)c1cccs1)C(=O)N2	Tau fibril ThT inconclusive (no result: PNC inhibitor)
COc1ccc(-c2cc(C(F)(F)F)nc(SCC(=O)NCc3ccc(Cl)cc3)n2)cc1	Tau fibril FP inconclusive (no result: NPSR antagonist, PNC inhibitor, JMJD2E inh)
CC(=O)Oc1ccccc1C(=O)O	JMJD2E inh inconclusive (no result: PNC inhibitor)
C=CCn1c(CC#N)nnc1N1CCOCC1	PNC inhibitor -103
CC(C)N=c1scc(-c2ccco2)n1/N=C/c1ccc(O)c(O)c1	Tau fibril ThT 14µM, Tau fibril FP inconclusive, Tau fluor cs 14µM[quencher], JMJD2E inh inconclusive
COc1cccc(-c2nc(SCc3cc(=O)c4cc(Cl)ccc4[nH]3)n[nH]2)c1	Tau fibril FP inconclusive (no result: NPSR antagonist, PNC inhibitor, JMJD2E inh)
Cc1nn(-c2nnc(NCc3ccccc3)nn2)c(C)c1Br	Tau fibril ThT 14µM, PNC inhibitor inconclusive, Tau fluor cs inconclusive
O=C(NNC(=S)Nc1ccc(Cl)cc1Cl)c1ccc(N2CCOCC2)c([N+](=O)[O-])c1	Tau fibril ThT 5.01µM, Tau fibril FP inconclusive, Tau fluor cs inconclusive
O=C(NCCc1ccccc1)C1CCN(c2ncnc3c2nc2n3CCCCC2)CC1	none (no result: NPSR antagonist, PNC inhibitor, JMJD2E inh)
C/C(=N\Nc1cc(C)nc(-c2ccccc2O)n1)c1ccccc1O	Tau fibril ThT inconclusive, Tau fibril FP inconclusive, NPSR antagonist inconclusive, Tau fluor cs 10µM[quencher], JMJD2E inh inconclusive (no result: PNC inhibitor)
Cc1cc(=O)n2[nH]c(N)c(N=Nc3ccccc3F)c2n1	Tau fibril ThT 11µM
C=CCn1c(COc2ccccc2)nnc1SCC(=O)N/N=C/c1ccc(C)cc1	none
COC(=O)c1sc2ccccc2c1S(=O)(=O)N1CCN(c2ccc(C(C)=O)cc2)CC1	Tau fibril ThT inconclusive (no result: NPSR antagonist, PNC inhibitor, JMJD2E inh)
O=C(Nc1ccc(Oc2ccccc2)cc1)C1CCN(S(=O)(=O)c2ccccc2)CC1	Tau fibril FP inconclusive, Tau fluor cs inconclusive (no result: NPSR antagonist, PNC inhibitor, JMJD2E inh)
O=[N+]([O-])c1ccccc1N/N=C/c1cccc(O)c1O	Tau fibril ThT inconclusive (no result: PNC inhibitor)
O=c1c(N2CCN(c3cccc(Cl)c3)CC2)csc2ccccc12	Tau fibril ThT 10µM (no result: NPSR antagonist, PNC inhibitor, JMJD2E inh)
Nc1nc(Nc2ccccc2)nc2c1ncn2[C@@H]1O[C@H](CO)[C@H](O)[C@H]1O	none (no result: PNC inhibitor)
CC1=[N+](C)c2ccc3ccccc3c2C1(C)C	Tau fibril ThT 14µM, Tau fluor cs inconclusive, JMJD2E inh inconclusive
CC(C)C1Oc2ccccc2N(CC(=O)N(Cc2ccccn2)C2CC2)C1=O (centres undefined)	PNC inhibitor -100
O=Cc1cn(CC(=O)N2CCCc3ccccc32)c2ccccc12	PNC inhibitor -100
COC(=O)c1sc2ccccc2c1N	Tau fibril ThT inconclusive, PNC inhibitor inconclusive, JMJD2E inh inconclusive
Cc1ccc(NC(=O)CC2Nc3cc(C)c(C)cc3NC2=O)c(C)c1 (centres undefined)	Tau fibril FP inconclusive (no result: NPSR antagonist, PNC inhibitor, JMJD2E inh)
O=C(CSc1ncc(-c2ccccc2)[nH]1)Nc1cccc(C(F)(F)F)c1	Tau fibril FP inconclusive, Tau fluor cs 16µM[quencher] (no result: NPSR antagonist, PNC inhibitor, JMJD2E inh)
